Active and inactive are the calls of the source. A call without a number means that no potency is given here. The call rests on the fitted dose curve; in most records, active means well fitted curve in the direction sought with a large enough effect; inconclusive means small, poorly fitted or top-dose-only effect, or another doubt; inactive means no such curve, though single readings can be large; an effect the other way counts as inactive or inconclusive.
System: not listed separately
Assay: qHTS for Inhibitors of Cell Surface uPA Generation: Validation Assay (AID 493164);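 further: RAW 264.7 macrophage cells exposed to compound for 18 h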
Conditions: mouse cells, plasminogen activation; series mostly up to 38.3 µM
Method in brief: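 Compounds are titrated over seven points (2.45 nM–38.3 uM final) onto pre-plated RAW 264.7 cells and incubated for 18 h. Retained intracellular ATP, measured with ATP-Lite, indicates blocked lethal factor entry.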

Structure (SMILES)	outcome
Nc1nc(Cl)nc2c1ncn2[C@@H]1O[C@H](COP(=O)(O)OP(=O)(O)OP(=O)(O)O)[C@@H](O)[C@H]1O	inactive
CN1CCc2cc(O)c(O)cc2C(c2ccccc2)C1 (stereo unspecified)	inactive
CSc1nc(N)c2ncn([C@@H]3O[C@H](COP(=O)(O)OP(=O)(O)OP(=O)(O)O)[C@@H](O)[C@H]3O)c2n1	inactive
C#C[C@]1(O)CC[C@H]2[C@@H]3CCC4=Cc5oncc5CC4(C)[C@H]3CCC21C (stereo partly specified)	inactive
CCOC(=O)C1=C(C)NC(C)=C(C(=O)OCC)C1c1c(F)c(F)c(F)c(F)c1F	inactive
O=C1NC(=O)/C(=C/c2ccc(-c3ccc(F)cc3O)o2)S1	inactive
CC(C)(C)c1ccc(S(=O)(=O)/C=C/C#N)cc1	inactive
Nc1ncnc2c1ncn2[C@@H]1O[C@H](COP(=O)(O)OP(=O)(O)OP(=O)(O)OP(=O)(O)OC[C@@H]2O[C@H](n3cnc4c(N)ncnc43)[C@@H](O)[C@H]2O)[C@@H](O)[C@H]1O	inactive
Fc1cccc(/C=N/N=C/c2cccc(F)c2)c1	inactive
CN1CCc2cccc3c2C1Cc1ccc(O)c(O)c1-3 (stereo unspecified)	inactive
Cc1cc(NC(=O)Nc2ccc3c(ccn3C)c2)sn1	inactive
NC(N)=NC(=O)c1nc(Cl)c(N2CCCCCC2)nc1N	inactive
CC(C)(C=O)Cc1cc(C(C)(C)C)c(O)c(C(C)(C)C)c1	inactive
C=CC(=O)c1ccc(CCCCCC)cc1	inactive
O=C(Nc1cccc(C(=O)Nc2ccc(S(=O)(=O)O)c3cc(S(=O)(=O)O)cc(S(=O)(=O)O)c23)c1)Nc1cccc(C(=O)Nc2ccc(S(=O)(=O)O)c3cc(S(=O)(=O)O)cc(S(=O)(=O)O)c23)c1	inactive
O=c1[nH]c2cc(C(F)(F)F)ccc2n1-c1cc(C(F)(F)F)ccc1O	inactive

Molecular target: Galactokinase (Homo sapiens) (UniProt P51570)
Assay: qHTS Validation Assay for Inhibitors of Human Galactokinase (GALK) (AID 493189)
Conditions: purified human GALK enzyme activity, qHTS 7-point titration; series mostly up to 57.5 µM
Method in brief: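 Enzyme activity is inferred from ATP consumption: human GALK phosphorylates galactose (100 uM) using 35 uM ATP for 1 h at room temperature, and luciferase-based Kinase-Glo Plus reports unconsumed ATP.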

Galactokinase (Homo sapiens), sequence (P51570 whole entry, looked up): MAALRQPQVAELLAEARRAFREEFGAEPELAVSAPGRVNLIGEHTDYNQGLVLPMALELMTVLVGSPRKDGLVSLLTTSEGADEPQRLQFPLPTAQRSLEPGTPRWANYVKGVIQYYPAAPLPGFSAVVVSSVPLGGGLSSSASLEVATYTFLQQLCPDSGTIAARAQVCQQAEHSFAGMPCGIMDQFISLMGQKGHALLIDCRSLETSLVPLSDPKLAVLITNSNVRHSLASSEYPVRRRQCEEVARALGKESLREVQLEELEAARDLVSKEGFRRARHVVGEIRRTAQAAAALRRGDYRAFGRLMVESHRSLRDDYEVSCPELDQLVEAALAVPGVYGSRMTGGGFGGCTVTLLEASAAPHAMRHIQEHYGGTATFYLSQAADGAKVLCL

Structure (SMILES)	Potency
CN1CCc2cc(O)c(O)cc2C(c2ccccc2)C1 (stereo unspecified)	inactive
CC(C)(C)NCC(O)COc1nsnc1N1CCOCC1 (stereo unspecified)	inactive
CN[C@H](CC(C)C)C(=O)N[C@H]1C(=O)N[C@@H](CC(N)=O)C(=O)N[C@H]2C(=O)N[C@H]3C(=O)N[C@H](C(=O)N[C@H](C(=O)O)c4cc(O)cc(O)c4-c4cc3ccc4O)[C@H](O)c3ccc(c(Cl)c3)Oc3cc2cc(c3O[C@@H]2O[C@H](CO)[C@@H](O)[C@H](O)[C@H]2O[C@H]2C[C@](C)(N)[C@H](O)[C@H](C)O2)Oc2ccc(cc2Cl)[C@H]1O	inactive
CC(C)(C)c1ccc(S(=O)(=O)/C=C/C#N)cc1	inactive
C=C/C(C)=C/[C@@]1(C)SC(=O)C(C)=C1O	inactive
CC[C@@H](C)[C@H]1O[C@]2(CC[C@@H]1C)C[C@@H]1C[C@@H](C/C=C(\C)[C@@H](O[C@H]3C[C@H](OC)[C@@H](O[C@H]4C[C@H](OC)[C@@H](O)[C@H](C)O4)[C@H](C)O3)[C@@H](C)/C=C/C=C3\CO[C@@H]4[C@H](O)C(C)=C[C@@H](C(=O)O1)[C@]34O)O2	inactive
Fc1cccc(/C=N/N=C/c2cccc(F)c2)c1	inactive
CN1CCc2cccc3c2C1Cc1ccc(O)c(O)c1-3 (stereo unspecified)	inactive
Cc1cc(NC(=O)Nc2ccc3c(ccn3C)c2)sn1	inactive
N.N.O=C(O)C1(C(=O)O)CCC1.[Pt]	inactive
NC(N)=NC(=O)c1nc(Cl)c(N2CCCCCC2)nc1N	inactive
CC(C)(C=O)Cc1cc(C(C)(C)C)c(O)c(C(C)(C)C)c1	inactive
O=c1[nH]c2ccccc2n1CCCN1CCN(C(c2ccccc2)c2ccccc2)CC1	inactive
O=C(Nc1cccc(C(=O)Nc2ccc(S(=O)(=O)O)c3cc(S(=O)(=O)O)cc(S(=O)(=O)O)c23)c1)Nc1cccc(C(=O)Nc2ccc(S(=O)(=O)O)c3cc(S(=O)(=O)O)cc(S(=O)(=O)O)c23)c1	inactive
O=c1[nH]c2cc(C(F)(F)F)ccc2n1-c1cc(C(F)(F)F)ccc1O	inactive
